This is an account of results in PubChem BioAssay (NCATS).

Assay [1] can be described thus: P-glycoprotein substrates identified in KB-3-1 adenocarcinoma cell line, qHTS therapeutic library screen (AID 1346986). Further: nearly all actives have a fitted effect of over 60% in size.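 Further: potency means the concentration at half of the fitted maximal effect; potency is for cytotoxicity meaning loss of cell viability.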 A digest of the protocol:
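Resistance attributable to P-gp was assessed by comparing AC50 in KB-8-5-11 with parental KB-3-1 and by tariquidar reversal. Cells were exposed 72 h and viability read by CellTiter-Glo.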

The test system of assay [2] is Zika virus NS2B-NS3 protease. Nature of the assay: Primary screen GU AMC qHTS for Zika virus inhibitors (AID 1347154).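 Further: 0% = no-inhibitor control and -100% = no-enzyme control; nearly all actives have a fitted effect of over 70% in size.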 A digest of the protocol: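 Unlinked Zika NS2B hydrophilic domain/NS3 protease domain noncovalent complex (25 nM final) in 10 mM Tris-HCl pH 8.0, 0.01% Tween 20, with AMC peptide substrate. Fluorescence (ex 340, em 450 nm) change over 15 min, room temperature; percent inhibition fitted to 4-parameter Hill equation.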

A short description of assay [3]: Primary qHTS for small molecule stabilizers of the endoplasmic reticulum resident proteome: Secreted ER Calcium Modulated Protein (SERCaMP) assay (AID 1508630). Further: on the % scale 0 is the no-effect control and ±100 the full control effect. The method in brief:
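GLuc-SERCaMP-expressing SH-SY5Y cells, pretreated 16 h with compound, are challenged with thapsigargin to empty ER calcium stores; after 4 h, coelenterazine is added directly to the medium and luminescence is imaged.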
Background: Quantitative high-throughput screening tests each substance at several concentrations.

Assay [4] in a line: P-glycoprotein substrates identified in KB-8-5-11 adenocarcinoma cell line, qHTS therapeutic library screen (AID 1346987). Further: nearly all actives have a fitted effect of over 65% in size. The method in brief:
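KB-8-5-11, a colchicine-selected P-gp-overexpressing KB-3-1 subline, was grown without colchicine for the assay. Cells were seeded at 500 cells/well, dosed in concentration-response and incubated 72 h at 37 degree C, 5% CO2. Viability was read by CellTiter-Glo luminescence.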

The nature of assay [5]: Primary qHTS for inhibitors of nuclear receptor binding SET domain protein 2 (NSD2) in an RCH-ACV wild type WT cells (2C) (AID 1645877). Further: nearly all actives have a fitted effect of over 70% in size. Further: potency means the concentration at half of the fitted maximal effect.
The target in assay [6] is Glutathione peroxidase 1 (Homo sapiens) (UniProt P07203). Briefly: Primary qHTS Assay for Inhibitors of Recombinant Selenoprotein Glutathione Peroxidase 1 (GPX1) (AID 1845191). Further: nearly all actives have a fitted effect of over 65% in size. The method in brief:
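Recombinant GPX1 (10 nM final) was preincubated with compound for 30 min at room temperature, then reacted with 1 mM GSH, 0.5 mM CHP, 0.5 mM NADPH and 100 nM glutathione reductase; NADPH fluorescence (340/450 nm) was read at 0 and 15 min.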

The target of assay [7] is Calcium and integrin-binding protein 1 (Homo sapiens) (UniProt Q99828). Nature of the assay: Primary qHTS for Identification of Calcium Integrin Binding Protein 1 (CIB1) Competitor (AID 1508620).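 Further: GST tagged CIB1 binding a fluorescein labelled alphaIIb integrin peptide tracer; top concentration of the series differs between compounds; on the % scale 0 is the no-effect control and ±100 the full control effect.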 The method in brief:
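Fluorescence polarization competition: CIB1-GST (1 uM final) preincubated with compound 15 min at room temperature, then FITC-labeled alphaIIb peptide (100 nM final) added for another 15 min. Polarization read at Ex 480/Em 540.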

Assay [8] deals with N-terminal Xaa-Pro-Lys N-methyltransferase 1 (Homo sapiens) (UniProt Q9BV86). Briefly: Confirmatory qHTS for Inhibitors of N-terminal methyltransferase 1 (NTMT1): MTaseGlo Assay (AID 1645874). Further: potency means the concentration at half of the fitted maximal effect; nearly all actives have a fitted effect of over 65% in size. A digest of the protocol:
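qHTS format: NTMT1 125 nM, SAM 100 uM, peptide SPKRIA 1 uM final; 15 min compound preincubation, 30 min reaction at room temperature. MTase-Glo luminescence.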

A short description of assay [9]: Primary qHTS for inhibitors of nuclear receptor binding SET domain protein 2 (NSD2) in an isogenic RCH-ACV NSD2 p.E1099K mutant (9B) (AID 1645876). Further: nearly all actives have a fitted effect of over 70% in size. Further: potency means the concentration at half of the fitted maximal effect.
Assay [10] deals with Catechol O-methyltransferase (Homo sapiens) (UniProt P21964). Nature of the assay: Confirmatory Screen for Target Class Profiling of Small Molecule Inhibitors of Methyltransferases (AID 1745852; calls by dose curve; further: potency means the concentration at half of the fitted maximal effect). The conditions noted are these: MTase-Glo luminescence, SAH detection, recombinant enzyme; measured here: COMT max response; stronger effect = lower value.
The target of assay [11] is Guanidinoacetate N-methyltransferase (Homo sapiens) (UniProt Q14353). Described as above. The conditions noted are these: activity change, negative = inhibition: at 57.3 µM (top of the series) unless noted.
Assay [12] addresses Nicotinamide N-methyltransferase (Homo sapiens) (UniProt P40261). The assay is described as above. The note with it: MTase-Glo luminescence, SAH detection, recombinant enzyme; measured here: NNMT max response; stronger effect = lower value.
Assay [13] addresses Phenylethanolamine N-methyltransferase (Homo sapiens) (UniProt P11086). The assay is described as above. The note with it: MTase-Glo luminescence, SAH detection, recombinant enzyme; measured here: PNMT max response; stronger effect = lower value.
Assay [14] is described as follows: qHTS to identify inhibitors of the type 1 interferon - major histocompatibility complex class I in skeletal muscle: primary screen against the NCATS Mechanism Interrogation Plate v5.0 (MIPE) Libary (AID 1347411). Further: potency means the concentration at half of the fitted maximal effect; nearly all actives have a fitted effect of over 65% in size. The method in brief:
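Immortalized human myoblasts (C25cl48) with HiBit knocked into endogenous HLA-B*08:01 were stimulated with 4 ng/ml IFN-beta and given compounds in 11-point 1:3 titration from 46 uM. After 24 h at 37 C, lytic HiBiT luminescence was read.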

Assay [15] is described as follows: qHTS drug screen for cell cycle checkpoint inhibitors in PARPi-resistant BRCA-mutant ovarian cancer cell lines. (AID 1963452; calls by dose curve). The note with it: PEO1/OlaR viability, CellTiter-Glo luminescence, 96 h, stronger effect = lower value. A digest of the protocol: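 PEO1, PEO4 and PEO1/OlaR ovarian cancer cells, 600 per well, exposed 96 h at 37C to a dilution series. Viability read by CellTiter-Glo luminescence, normalized to DMSO and empty wells; activity summarized as Z-AUC.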

Where [16] appears, read: measured here: PEO1 parental Z-AUC.

Inconclusive results are not listed. Active and inactive are the calls of the source. Unless noted, the call rests on the fitted dose curve; in most records, active means well fitted curve in the direction sought with a large enough effect; inconclusive means small, poorly fitted or top-dose-only effect, or another doubt; inactive means no such curve, though single readings can be large; an effect the other way counts as inactive or inconclusive.

Chain of Glutathione peroxidase 1 (Homo sapiens) (P07203 whole entry, looked up): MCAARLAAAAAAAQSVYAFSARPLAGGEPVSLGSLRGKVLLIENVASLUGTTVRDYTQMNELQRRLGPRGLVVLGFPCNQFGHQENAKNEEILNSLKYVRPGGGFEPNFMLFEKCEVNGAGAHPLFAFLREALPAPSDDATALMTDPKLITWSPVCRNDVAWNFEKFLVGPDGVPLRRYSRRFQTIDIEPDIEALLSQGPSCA
Chain of Phenylethanolamine N-methyltransferase (Homo sapiens) (P11086 whole entry, looked up): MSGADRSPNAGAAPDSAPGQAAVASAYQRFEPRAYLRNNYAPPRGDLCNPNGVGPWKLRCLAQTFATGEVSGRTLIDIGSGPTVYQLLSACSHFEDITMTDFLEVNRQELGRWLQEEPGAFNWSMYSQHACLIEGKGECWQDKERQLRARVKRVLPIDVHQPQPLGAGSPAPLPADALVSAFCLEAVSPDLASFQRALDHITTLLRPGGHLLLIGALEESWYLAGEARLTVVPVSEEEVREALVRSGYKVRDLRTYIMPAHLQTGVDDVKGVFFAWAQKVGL
Chain of Catechol O-methyltransferase (Homo sapiens) (P21964 whole entry, looked up): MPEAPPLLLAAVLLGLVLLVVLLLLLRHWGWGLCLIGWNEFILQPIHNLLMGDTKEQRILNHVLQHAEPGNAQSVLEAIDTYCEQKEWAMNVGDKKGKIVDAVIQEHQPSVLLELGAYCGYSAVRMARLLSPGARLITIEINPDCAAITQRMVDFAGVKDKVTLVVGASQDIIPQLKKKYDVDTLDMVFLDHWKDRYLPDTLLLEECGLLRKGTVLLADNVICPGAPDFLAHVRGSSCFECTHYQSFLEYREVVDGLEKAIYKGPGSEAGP
Chain of Nicotinamide N-methyltransferase (Homo sapiens) (P40261 whole entry, looked up): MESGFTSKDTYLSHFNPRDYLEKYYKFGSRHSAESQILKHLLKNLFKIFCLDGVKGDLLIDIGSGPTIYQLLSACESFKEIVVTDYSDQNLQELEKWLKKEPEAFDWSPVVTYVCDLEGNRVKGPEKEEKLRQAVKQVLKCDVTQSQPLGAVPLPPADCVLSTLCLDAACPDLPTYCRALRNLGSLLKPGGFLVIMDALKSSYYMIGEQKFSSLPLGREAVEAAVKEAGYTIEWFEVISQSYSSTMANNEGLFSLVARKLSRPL
Chain of Calcium and integrin-binding protein 1 (Homo sapiens) (Q99828 whole entry, looked up): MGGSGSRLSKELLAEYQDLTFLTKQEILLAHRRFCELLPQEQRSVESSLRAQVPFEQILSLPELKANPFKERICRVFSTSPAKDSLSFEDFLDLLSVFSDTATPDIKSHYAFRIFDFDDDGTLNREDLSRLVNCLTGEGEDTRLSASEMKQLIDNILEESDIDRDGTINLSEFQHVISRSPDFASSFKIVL
Chain of N-terminal Xaa-Pro-Lys N-methyltransferase 1 (Homo sapiens) (Q9BV86 whole entry, looked up): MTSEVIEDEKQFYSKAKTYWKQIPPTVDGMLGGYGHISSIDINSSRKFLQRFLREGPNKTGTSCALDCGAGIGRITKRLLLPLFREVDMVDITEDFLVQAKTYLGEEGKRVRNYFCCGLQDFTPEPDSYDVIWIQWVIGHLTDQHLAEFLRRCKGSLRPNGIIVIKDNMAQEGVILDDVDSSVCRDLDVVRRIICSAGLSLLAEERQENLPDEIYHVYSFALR

As for `O=c1cc(N2CCNCC2)oc2c(-c3ccccc3)cccc12`, the Potency in assay [1] is 7.31 µM (active). Also, the Potency entry in assay [2] and in assay [3] was “inactive” each time.

In the case of `C[n+]1cc(NC(=O)c2cccc(C(=O)Nc3cc4ccccc4[n+](C)c3)n2)cc2ccccc21`, in assay [1], the Potency is 16.4 µM (active). Further, the Potency result in [4], in assay [5] and in assay [6] was “inactive” throughout.

`Cc1nc(CN(C)c2ncnc3ccc(-c4ccc5c(c4)OCO5)cc23)cs1`: the Potency in assay [1] was 16.4 µM (active); in [8], 4.26 µM (active); in [9] it was 8.2 µM (active); in assay [5] it was 9.2 µM (active); in assay [11], 19.2 µM (active). Moreover, in assay [7], the outcome was “inactive”. The values for the activity in [10], in [12] and in assay [13] were -89.6%, -80.4% and -90.3%, respectively. For the same compound, the Potency result in assay [6] is “inactive”.

With `Cc1ccc(Nc2ncc3c(n2)N(C)C(=O)N(c2cc(NC(=O)c4cccc(C(F)(F)F)c4)ccc2C)C3)cn1`, the Potency entry in assay [1] and in assay [6] was “inactive” each time. Moreover, the figures for the Potency in assay [14], in assay [9] and in [5] were 0.0658 µM (active), 0.0332 µM (active) and 0.059 µM (active), respectively. The Z-AUC in assay [15] is -1.89 (inactive); in [15] (setting [16]), -2.2; in assay [15] (measured here: PEO4 Z-AUC), -1.4.

With `CC(C)OC(=O)OCOP(=O)(COC(C)Cn1cnc2c(N)ncnc21)OCOC(=O)OC(C)C` (configuration not stated), the Potency result in assay [1], in assay [4] and in assay [5] was “inactive” each time.

As to `NC1CCCN(c2c(/C=C3\SC(=O)NC3=O)cccc2-c2ccccc2)C1` (configuration not stated), the Potency entry in assay [1], in assay [4] and in assay [6] was “inactive” throughout. The figures for the Z-AUC in [15], in assay [15] (setting [16]) and in [15] (measured here: PEO4 Z-AUC) were -0.874 (inactive), -0.352 and -1.12, respectively.

Take `Cc1c[nH]c(/C=C2\C(=O)Nc3ccccc32)c1CCC(=O)O`: the Potency result in assay [1], in assay [4] and in assay [6] was “inactive” in each case. For the same compound, the figures for the Potency in assay [9] and in assay [5] were 14.8 µM (active) and 18.6 µM (active), respectively. Also, the results for the Z-AUC in assay [15], in assay [15] (setting [16]) and in assay [15] (measured here: PEO4 Z-AUC) were 1.24 (inactive), 1.05 and 1.31, respectively.

With `c1ccc(-c2[nH]ncc2-c2ccnc3ccccc23)nc1`, the Potency result in assay [1], in assay [2], in assay [3], in [9], in assay [5] and in assay [6] was “inactive” in each case.

For `Cc1ccc(Cl)cc1NC(=O)c1nc[nH]c1C(=O)Nc1nc2ccccc2[nH]1`, the Potency entry in assay [1], in assay [9], in [5] and in assay [6] was “inactive” in each case.

Regarding `CSC(Cc1ccc(Cl)cc1)C(=O)Nc1ccc(Cl)cc1C(=O)O` (configuration not stated), the Potency result in assay [1], in assay [9], in assay [5] and in assay [6] was “inactive” throughout.

As for `Nc1ncnc2c1ncn2[C@H]1O[C@H](CO)[C@@H](O)[C@@H]1O`, in assay [1], the Potency entry is “inactive”. Also, the Potency in assay [9] and in [5] was 39.8 µM (active) in each case.

Take `C[C@@]1(F)[C@H](O)[C@@H](CO)O[C@H]1n1ccc(N)nc1=O`: the Potency entry in assay [1], in assay [9] and in assay [5] was “inactive” each time.

`CCN(CC)CCNc1ccc2ncn3c4ccc(O)cc4c(=O)c1c23`: the results for the Potency in [1], in assay [9] and in [5] were 1.3 µM (active), 0.0651 µM (active) and 0.058 µM (active), respectively. In addition, the Potency result in [6] is “inactive”.

As for `c1nc(NCC2CCOC2)c2cc(-c3ccc4c(c3)OCO4)ccc2n1` (configuration not stated), the Potency result in assay [1] and in assay [6] was “inactive” each time. In addition, the Potency was 16.4 µM (active) in [9] and 42.9 µM (active) in [11]. Besides, the values for the activity in assay [10], in [12] and in [13] were -39.2%, -29.1% and -63.5%, respectively.

Regarding `O=C(/C=C/c1nc2ccccc2[nH]1)c1c(-c2ccccc2)c2cc(Cl)ccc2[nH]c1=O`, the Potency in assay [1] was 7.31 µM (active); in assay [9] it was 1.16 µM (active); in assay [5] it was 1.03 µM (active). Further, the Potency result in assay [6] was “inactive”.
